Experimental data from PubChem BioAssay AID1159580 (chemical genetic matrix, 2015).
Several values for one entry are separate records, joined by “and”; a condition that tells them apart may be missing. Identical values can stand only once. Out of some 5,500 compounds screened, about 2,000 (36%) were called active. About 18% were inconclusive and are not listed. Rule as the data show it: active = normalized growth mostly below about 0.91 (no sharp cut-off); inconclusive = no clear call, values can overlap the other calls; inactive = mostly above about 0.92. This is one part of the list.

Experiment: chemical genetic growth profiling, strain panel (AID 1159580);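 also: tested at 20 µM; growth read once vehicle control cultures reached saturation at 30 °C; 1 = growth at the plate median or of vehicle wells; lower values mean less growth of the strain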
Conditions: S. cerevisiae deletion strains, growth OD

Measured: normalized growth

COc1ccc(NS(=O)(=O)c2ccc(N)cc2)nn1
inactive: locus YAL013W, strain DEP1, active compounds read low 1.01 | locus YAL021C, strain ccr4, active compounds read low 0.989 | locus YAL026C, strain drs2, active compounds read low 1 | locus YAL030W, strain snc1, active compounds read low 0.996 | locus YBL061C, strain skt5, active compounds read low 0.992 | locus YBR009C, strain hhf1, active compounds read low 0.978 | locus YBR021W, strain FUR4, active compounds read low 1.02 | locus YBR023C, strain chs3, active compounds read low 1.01 | locus YBR171W, strain sec66, active compounds read low 0.999 | locus YBR229C, strain ROT2, active compounds read low 1.02 | locus YBR231C, strain swc5, active compounds read low 1 | locus YBR279W, strain paf1, active compounds read low 1 | locus YCL011C, strain gbp2, active compounds read low 1.01 | locus YCL016C, strain dcc1, active compounds read low 0.996 | locus YCL029C, strain bik1, active compounds read low 0.996 | locus YCL069W, strain vba3, active compounds read low 0.992 | locus YCR088W, strain abp1, active compounds read low 1 | locus YDL005C, strain med2, active compounds read low 0.998 | locus YDL035C, strain GPR1, active compounds read low 1.02 | locus YDL040C, strain nat1, active compounds read low 1 | locus YDL074C, strain BRE1, active compounds read low 1.04 | locus YDL101C, strain DUN1, active compounds read low 1.03 | locus YDL134C, strain PPH21, active compounds read low 1.01 | locus YDL185W, strain tfp1, active compounds read low 0.996 | locus YDL192W, strain arf1, active compounds read low 0.99 | locus YDR001C, strain nth1, active compounds read low 1.01 | locus YDR069C, strain doa4, active compounds read low 1 | locus YDR101C, strain arx1, active compounds read low 1 | locus YDR137W, strain rgp1, active compounds read low 1 | locus YDR150W, strain NUM1, active compounds read low 1.02 | locus YDR159W, strain sac3, active compounds read low 0.907 | locus YDR162C, strain NBP2, active compounds read low 1.01 | locus YDR195W, strain ref2 1 | locus YDR297W, strain sur2, active compounds read low 0.989 | locus YDR318W, strain mcm21, active compounds read low 0.988 | locus YDR334W, strain swr1, active compounds read low 1.01 | locus YDR335W, strain msn5, active compounds read low 1 | locus YDR388W, active compounds read low 0.993 | locus YDR392W, strain spt3, active compounds read low 0.881 | locus YDR502C, strain sam2, active compounds read low 0.983 | locus YEL003W, strain gim4, active compounds read low 1.02 | locus YEL037C, strain rad23, active compounds read low 0.995 | locus YEL061C, strain CIN8 (second series), active compounds read low 1.01 | locus YEL061C, strain CIN8, active compounds read low 1.02 | locus YER015W, strain faa2, active compounds read low 1.01 | locus YER016W, strain bim1, active compounds read low 0.988 | locus YER110C, active compounds read low 0.992 | locus YER111C, strain swi4, active compounds read low 0.995 | locus YER155C, strain BEM2 (second series), active compounds read low 0.962 | locus YER155C, strain BEM2, active compounds read low 1 | locus YER167W, strain BCK2, active compounds read low 1.01 | locus YFR010W, strain ubp6, active compounds read low 1 | locus YGL078C, strain dbp3, active compounds read low 0.986 | locus YGL086W, strain mad1, active compounds read low 0.995 | locus YGL167C, strain pmr1, active compounds read low 0.999 | locus YGL173C, strain kem1, active compounds read low 1 | locus YGL227W, strain vid30, active compounds read low 1 | locus YGL240W, strain doc1, active compounds read low 0.987 | locus YGL248W, strain PDE1, active compounds read low 1.03 | locus YGL253W, strain hxk2, active compounds read low 1.01 | locus YGR135W, strain pre9, active compounds read low 0.982 | locus YGR252W, strain gcn5, active compounds read low 0.953 | locus YHR013C, strain ard1, active compounds read low 0.987 | locus YHR027C, strain rpn1, active compounds read low 0.999 | locus YHR030C, strain SLT2, active compounds read low 1.02 and 0.989 | locus YHR079C, strain IRE1 (second series), active compounds read low 0.998 | locus YHR079C, strain IRE1, active compounds read low 0.995 | locus YHR094C, strain hxt1, active compounds read low 0.984 | locus YHR129C, strain ARP1, active compounds read low 1.01 | locus YHR142W, strain chs7, active compounds read low 1 | locus YHR200W, strain rpn10, active compounds read low 0.999 | locus YIL066C, strain RNR3, active compounds read low 1.03 | locus YIL073C, strain SPO22, active compounds read low 0.965 | locus YIL125W, strain kgd1, active compounds read low 0.996 | locus YIR030C, strain dcg1, active compounds read low 0.99 | locus YJL092W, strain hpr5, active compounds read low 1 | locus YJL095W, strain BCK1 (second series), active compounds read low 1 | locus YJL095W, strain BCK1, active compounds read low 1.05 and 1.01 | locus YJL115W, strain asf1, active compounds read low 0.996 | locus YJL129C, strain trk1, active compounds read low 1 | locus YJL134W, strain LCB3, active compounds read low 1.01 | locus YJL154C, strain vps35, active compounds read low 0.997 | locus YJL164C, strain tpk1, active compounds read low 0.985 | locus YJL166W, strain qcr8, active compounds read low 1.02 | locus YJL168C, strain set2, active compounds read low 0.996 | locus YJL187C, strain SWE1 (second series), active compounds read low 1.03 | locus YJR043C, strain POL32, active compounds read low 1.01 | locus YJR066W, strain TOR1, active compounds read low 0.934
